Test results as given in paper PMC12136788.
In all, about 5,800 sequences were measured (“enrichment r”: median about 0.68, highest 2% from about 11 on). Only a selection was taken, and the highest values are over-represented in it overall.

T1: UNK ZnF1-6 (called full-length) (human, UniProt Q9C0B0 30-357)
T1 sequence: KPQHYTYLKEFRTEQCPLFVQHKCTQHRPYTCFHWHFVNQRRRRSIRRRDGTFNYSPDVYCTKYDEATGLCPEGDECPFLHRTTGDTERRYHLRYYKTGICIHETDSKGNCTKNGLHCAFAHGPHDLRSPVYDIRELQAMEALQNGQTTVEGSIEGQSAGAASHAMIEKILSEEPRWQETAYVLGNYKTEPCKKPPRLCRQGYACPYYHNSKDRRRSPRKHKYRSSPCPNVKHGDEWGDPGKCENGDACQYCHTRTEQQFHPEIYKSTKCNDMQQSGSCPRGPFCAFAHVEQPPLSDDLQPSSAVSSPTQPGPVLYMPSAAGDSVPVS

B1: chr22:43879677:43880794:-|three_prime_utr|ENSG00000100341|control|control|control (ssRNA)
RNA: GGGAGUUCUACAGUCCGACGAUCGAGAAAGGAGGACAGCCACAGAGACACAUGUCUUACUUUCAGAAUUUCCACGGGGGGACUAGGAGGGCAGCAUUGCUGGGGAGAGGGGCUCCUGUUCUGCCGUGGAGCUGCCCACGGAGCCAACAGAGGAUUGAGCAUCA
B2: chr3:115809552:115809653:-|3pUTR|ENSG00000185565|unk|total|mutant (ssRNA)
RNA: GGGAGUUCUACAGUCCGACGAUCCUCCCUCACCUCUCCUCACCUCCACCCCCUCCCCAGAGCACCCGUCAUGCCGCAAAUGCCCGGAAGUGCCAUUUUCAUUUUCUCCACUGUGCGUGUGUGCUCAAGUCUUUCGCUCUCACGCAACAGAGGAUUGAGCAUCA
B3: chr4:145760401:145760502:-|3pUTR|ENSG00000151612|unk|FALSE|unique (ssRNA)
RNA: GGGAGUUCUACAGUCCGACGAUCUCCGUACUUUUCUCUGAAAGGAAUCUUGUCUUGUUAAACCCUAAAGAGAGUGUCCUUAAUAGCAAUCAGCACUUGUAAGCUUAUAUACUGGUGCAUUUGGUUUUCUGUUGGGUGAAUGCGCAACAGAGGAUUGAGCAUCA
B4: chr4:48579112:48579224:-|CDS|ENSG00000075539|unk|FALSE|bound_elsewhere (ssRNA)
RNA: GGGAGUUCUACAGUCCGACGAUCCUCUAUUGCCCUAGCUCGAUAGAUUUACAAACUUUAGCAGAAUGGAACUCUUCUCCUAUUAGCCACCAGUUUGAUGUGAUUAGUCCAUCACAUAUAUGGAUAUUUGCACAUGUGACCCAACAACAGAGGAUUGAGCAUCA
B5: chr1:160214333:160214525:+|3pUTR|ENSG00000162734|msi1|FALSE|unique (ssRNA)
RNA: GGGAGUUCUACAGUCCGACGAUCCUACAGUGUUUUCCUUUGCACCGAUCCCCACCCCAAUUCAAUCCCGGAAGGGACUUACUUAGGAAACCCUUCUUUACUAGAUAUCCUGGCCCCCUGGGCUUGUGAACACCUCCUAGCCACCAACAGAGGAUUGAGCAUCA
B6: chr12:53210768:53210868:-|3pUTR|ENSG00000172819|msi1_unk|FALSE|overlapping (ssRNA)
RNA: GGGAGUUCUACAGUCCGACGAUCAGGGGGGAUGCUGCUUAGCUGAUCCCGCCCUGACCCAGAGGAAGCCUCUAUUUAUUUAUUAGCUUUUGUUUACACCGUGGAAUUGACCCCUUCCUCCAGGGGUCUUGGGUGGGGGAGCCCCAACAGAGGAUUGAGCAUCA
B7: chr17:27756765:27757353:-|three_prime_utr|ENSG00000007171|control|control|control (ssRNA)
RNA: GGGAGUUCUACAGUCCGACGAUCCAAGUCUUAUUUCCUCAACGUUGCUCCCCAUCAAGCCCUUUACUUGACCUCCUAACAAGUAGCACCCUGGAUUGAUCGGAGCCUCCUCUCUCAAACUGGGGCCUCCCUGGUCCCUUGGAGCAACAGAGGAUUGAGCAUCA
B8: chr20:63933867:63933968:+|3pUTR|ENSG00000101152|msi1|FALSE|unique (ssRNA)
RNA: GGGAGUUCUACAGUCCGACGAUCAUCAGAGUGGGCCCCUUGCCAGGUGGCUUUUCAGUUACAGAGUCCAGUGGACCAUUUUGUAGAACCAUGCAGCUCCCUGCGGAAGGUGGGGUAGGGUGGGAAAGAGGAGCAGGUCUGGAGCAACAGAGGAUUGAGCAUCA
B9: chr17:49053040:49053141:+|3pUTR|ENSG00000159217|unk|FALSE|unique (ssRNA)
RNA: GGGAGUUCUACAGUCCGACGAUCCUCAGCUCCUGUGAGGGGUCUGGUUAGGAGAGAGCCAUUUUUAAGGACAGGGAGUUUUAUAGCCCUUUUCUACUUUCCUCCCCUCCUCCCAGUCCUUAUCAAUCUUUUUUCCUUUUUCCUCAACAGAGGAUUGAGCAUCA
B10: chr19:3536616:3536717:+|3pUTR|ENSG00000105325|msi1|total|mutant (ssRNA)
RNA: GGGAGUUCUACAGUCCGACGAUCACCGCCGCAGGGCCAGGCGGACGGCGUGAGGUUUGUGUUGGGGCUGGUUCUGCCCAUGCCCGGGGGUGGGGGAGCUCCCAGGACAGACCAGCCUUGUUUCUCAUGUAAUGCAGUGACGCUCAACAGAGGAUUGAGCAUCA
B11: chr15:74955373:74955475:-|3pUTR|ENSG00000178718|unk|FALSE|unique (ssRNA)
RNA: GGGAGUUCUACAGUCCGACGAUCGGACAGUUUUCCUUUCUAGUUUUCUUUCCCCUGCUUCAGAGGAGCAUCUCUGAGGGUUCUAGCUCUUUUAACACCCCUUUUCCCCCUGCUGGCCCAGAGGGAGACCCAGGACUGAACUCUCAACAGAGGAUUGAGCAUCA
B12: chr19:12699869:12699961:-|3pUTR|ENSG00000105576|msi1_unk|FALSE|overlapping (ssRNA)
RNA: GGGAGUUCUACAGUCCGACGAUCGAGGGUGGGGGUGUAGUUACUUCCCAGUUGGCCAGAAAACUGGGCCUUGCAGACCCCCUUAGCAUUUUUUCCCUUUUUUUCCUUCCCUGCUUUCUACUUCUUUGGGGAGCCCCUUGUGUUCAACAGAGGAUUGAGCAUCA
B13: chr17:50110931:50111032:+|3pUTR|ENSG00000005882|unk|FALSE|unique (ssRNA)
RNA: GGGAGUUCUACAGUCCGACGAUCUGUGCCCAGACAUGUGUGCUCAGGGUGGCUUUCUCCCUAGGACCUUCUGUGUAUAUAGUUAGUUUUAUAACCCUGAAUGCCCCCACCCUUCCCCUAAGCACACAGGGGUUAAAGCUGUGUCAACAGAGGAUUGAGCAUCA
B14: chr11:2944997:2945113:-|3pUTR|ENSG00000205531|unk|FALSE|unique (ssRNA)
RNA: GGGAGUUCUACAGUCCGACGAUCCUGUGUAGAGUAGGGCCCUGUUCUCCUUAGGAUGUUGCUUCUUGAUUUUUUUUUUUUUUUAGGGGUGGGUCAGGGUUGUGACACACCAGCCCAGGUGAGAGCUGCUGCGGGUCACCUCAUCAACAGAGGAUUGAGCAUCA
B15: chr12:56205560:56205676:-|3pUTR|ENSG00000181852|unk|FALSE|unique (ssRNA)
RNA: GGGAGUUCUACAGUCCGACGAUCCUCUUGUGGCACAGGCCAUAAUUGUUCCAUAGACCCCUCUCUAGCCCUGUGACUGUAGUUAGUUACUUUGAUAAUUUUCUUUGGCCAUUGUUUGUUUAUAUUUCACAAACUCCACCUACUCAACAGAGGAUUGAGCAUCA
B16: ENSG00000136451:be:win_3701|3pUTR|ENSG00000136451|bound_else_gene|NA|bound_elsewhere_windowed (ssRNA)
RNA: GGGAGUUCUACAGUCCGACGAUCUCUCUGGUGGGCUGGCAGUCAUAAUUCACAAUUCAGACAGCCCAGGCUUCCUCCACAGUGGUCCAAGGAGCAGUCCUCAGUGGGGGCAGGUGUGGGCCCUACCCCUAAGCUAGAAUGUGGCAACAGAGGAUUGAGCAUCA
B17: ENSG00000107863:be:win_451|CDS|ENSG00000107863|bound_else_gene|NA|bound_elsewhere_windowed (ssRNA)
RNA: GGGAGUUCUACAGUCCGACGAUCUUGGAACUUAGUGUUAUGCCAAAAGAUGAAGACAUUCUCCAAGUGCUACAGUUUACAAAGGAUGUCACAGCACUGGCAUAUUCUCAAGAUGCCUACCUGAAAGGCAACGAAGCUUAUAGCCAACAGAGGAUUGAGCAUCA
B18: chr9:96387934:96388035:-|3pUTR|ENSG00000165244|msi1|total|mutant (ssRNA)
RNA: GGGAGUUCUACAGUCCGACGAUCAAUAUUUUGUAAAUAUGGACUGCACAGUACAGGGCCGAAAACUACAUAUUGUGGGAAGCCCGAUUUUGCAAGUUUAAUGCAUUCAUUGGAAGCAGUUCUCACAGGAAGCACUUUCUGAAUCAACAGAGGAUUGAGCAUCA
B19: chr20:32237940:32238012:+|3pUTR|ENSG00000101346|msi1_unk|FALSE|overlapping (ssRNA)
RNA: GGGAGUUCUACAGUCCGACGAUCUUUCAAAGAUACAAAUAUUUACAUAGUUUUAAUCAUGUAAUAUAUACAAUUUAAUGUCCUAGUGUUUUACUUAAUAGUGUAUCAUGUUUUCCCUGUUGGUAUGUAGCCUGGAUAAAUGCUCAACAGAGGAUUGAGCAUCA
B20: chr17:3662948:3663056:-|3pUTR|ENSG00000213977|unk|total|mutant (ssRNA)
RNA: GGGAGUUCUACAGUCCGACGAUCAGUUUGAUACAAAAUGUUUUUAUCGUACUCUUUGGAGAUGCCCAUUCUACUUUUGAAUUCCGCUUUUACUAAUUCGCAUCUGGAAGCUCAGCAAGUGCACAAGCCUUACUUUGGUUACCGCAACAGAGGAUUGAGCAUCA
B21: chr5:76617584:76618642:-|CDS|ENSG00000164220|control|control|control (ssRNA)
RNA: GGGAGUUCUACAGUCCGACGAUCUGAUGGCUUAUAUUUUAUAUAUCUCAUAGCUUUGUGCCUGGGUAGUCUUAAUAGUUGCUUAGAUCCAUUCCUUUAUUUUCUCAUGUCAAAAACCAGAAAUCACUCCACUGCUUACCUUACCAACAGAGGAUUGAGCAUCA
B22: chr4:168927217:168927233:+|3pUTR|ENSG00000129116|msi1_unk|total|mutant (ssRNA)
RNA: GGGAGUUCUACAGUCCGACGAUCAACCACCCAAAUGACCAAGGCAUAUACCGUAUUUGGAGGAAUCAGGGGUUUGGAAGGAGCCGGGAGGAGAAUGAAGGAAAAUGCAACCAGCAUGAUUACCGUGUGUUCAUUCCGAUAAAACAACAGAGGAUUGAGCAUCA

Molecular target: T1, UNK ZnF1-6 (called full-length)
Test: nsRBNS (natural sequence RNA bind-n-seq); RBNS binding buffer (assumed for nsRBNS): 25 mM Tris pH 7.5, 150 mM KCl, 3 mM MgCl2, 0.01% Triton X-100, 500 ug/ml BSA, 20 U/ml SUPERase-In, 4 C; UNK is unkempt and MSI1 is Musashi-1; names of the RNAs are library labels; protein concentration not given here; high values mean tight binding

| Binder | binding signal [enrichment R] |
| --- | --- |
| B1 | 1.05 |
| B2 | 1.88 |
| B3 | 0.364 |
| B4 | 1.85 |
| B5 | 2.33 |
| B6 | 2.83 |
| B7 | 0.605 |
| B8 | 1.29 |
| B9 | 3.9 |
| B10 | 0.79 |
| B11 | 10.8 |
| B12 | 15.5 |
| B13 | 6.79 |
| B14 | 22 |
| B15 | 33.5 |
| B16 | 0.776 |
| B17 | 0.399 |
| B18 | 0.299 |
| B19 | 4.06 |
| B20 | 0.437 |
| B21 | 4.63 |
| B22 | 0.58 |
